# According to PubChem BioAssay (NCI):
# The panel holds about 79,000 compounds, 15% with a hit somewhere; the sample as a whole holds those more often. A number with no mark means an inactive call. Active and inactive are the calls of the source. Cut-off read from the data, not from the text of the source: active = growth inhibition above about 70%; inactive = the rest.
# Key:
# [1] = NCI Yeast Anticancer Drug Screen. Data for the rad52 strain (AID 147);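 note: 0% = growth of vehicle-treated control cultures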; details: S. cerevisiae rad52 mutant growth inhibition, stronger effect = higher value
# In short: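 Here a repair-compromised yeast strain receives each compound; its growth is then quantified and normalised to vehicle-only controls.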
# [2] = NCI Yeast Anticancer Drug Screen. Data for the wt1 strain (AID 149);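 note: 0% = growth of vehicle-treated wt1 cultures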; details: S. cerevisiae wt1 strain (SPY 50644) growth inhibition, stronger effect = higher value
# In short: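 Readout: yeast growth inhibition, normalised to vehicle controls, in the wt1 strain exposed to test compounds.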
# [3] = NCI Yeast Anticancer Drug Screen. Data for the rad50EPP+ strain (AID 151);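 note: 0% = growth of vehicle-treated control cultures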; details: S. cerevisiae rad50 mutant strain, stronger effect = higher value
# In short: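 Read-out is yeast growth inhibition relative to vehicle; cells used were the rad50EPP+ strain.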
# [4] = NCI Yeast Anticancer Drug Screen. Data for the mgt1 strain (AID 153); details: S. cerevisiae mgt1 mutant growth inhibition, stronger effect = higher value
# In short: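 Measured: inhibition of mgt1 yeast growth by compound, normalized to vehicle-treated cultures.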
# [5] = NCI Yeast Anticancer Drug Screen. Data for the rad50 strain (AID 155);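 note: 0% = growth of vehicle-only cultures of the same strain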; details: S. cerevisiae rad50 strain growth inhibition, stronger effect = higher value
# In short: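 Compounds were tested on a yeast strain with an engineered DNA damage repair alteration; the reported value is growth inhibition normalised to vehicle treatment.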
# [6] = NCI Yeast Anticancer Drug Screen. Data for the mec2-1 strain (AID 157); details: S. cerevisiae mec2-1 strain, stronger effect = higher value
# In short: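 Using mec2-1 yeast: add compound, measure growth, express inhibition versus vehicle-treated cultures.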
# [7] = NCI Yeast Anticancer Drug Screen. Data for the rad14 strain (AID 159);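 note: 0% = growth of vehicle-treated control cultures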; details: S. cerevisiae rad14 strain growth inhibition, stronger effect = higher value
# In short: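 Compound-treated yeast with a defined DNA-repair lesion; growth inhibition normalised to vehicle-treated cultures.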
# [8] = NCI Yeast Anticancer Drug Screen. Data for the sgs1 mgt1 strain (AID 161);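 note: 0% = growth of cultures given vehicle only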; details: S. cerevisiae sgs1 mgt1 strain, stronger effect = higher value
# In short: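 Percent growth inhibition was derived by comparing compound-exposed mutant yeast with vehicle-exposed cultures. The strain carries alterations in DNA damage repair.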
# [9] = NCI Yeast Anticancer Drug Screen. Data for the CLN2oe strain (AID 163);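 note: 0% = growth of vehicle-only control cultures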; details: S. cerevisiae CLN2oe strain, stronger effect = higher value
# In short: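 Whole-cell yeast growth assay. A strain engineered for altered cell-cycle control received compound, and inhibition relative to vehicle-treated cultures was recorded.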
# [10] = NCI Yeast Anticancer Drug Screen. Data for the cln2 rad14 strain (AID 165);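 note: 0% = growth equal to vehicle treated cultures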; details: S. cerevisiae cln2 rad14 strain, stronger effect = higher value
# In short: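 Yeast strain cln2 rad14, bearing defects in cell cycle control and DNA repair, serves as the test system; values reflect growth inhibition compared with vehicle.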
# [11] = NCI Yeast Anticancer Drug Screen. Data for the bub3 strain (AID 167); details: S. cerevisiae bub3 mutant strain, stronger effect = higher value
# In short: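 Growth of a checkpoint-deficient yeast mutant is measured after compound exposure. Values represent inhibition relative to vehicle.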
# [12] = NCI Yeast Anticancer Drug Screen. Data for the wt2 strain (AID 169);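 note: 0% = growth of vehicle-treated yeast cultures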; details: S. cerevisiae wt2 strain growth inhibition, stronger effect = higher value
# In short: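 Treated yeast vs. vehicle-treated yeast: growth inhibition determined.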
# [13] = NCI Yeast Anticancer Drug Screen. Data for the mlh1 strain (AID 171);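 note: 0% = growth of vehicle-treated control cultures of the same strain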; details: S. cerevisiae mlh1 strain growth inhibition, stronger effect = higher value
# In short: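 A yeast strain with a defined genetic lesion serves as the test organism. Cultures receive compound or vehicle, and growth is measured.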
# [14] = NCI Yeast Anticancer Drug Screen. Data for the sgs1 strain (AID 173);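 note: 0% = growth of vehicle-only control cultures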; details: S. cerevisiae sgs1 mutant, stronger effect = higher value
# In short: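 A genetically defined yeast mutant is incubated with the test compound, and its growth is compared to that of the same strain given vehicle.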
# [15] = NCI Yeast Anticancer Drug Screen. Data for the mlh1 rad18 strain (AID 175); details: S. cerevisiae mlh1 rad18 strain growth inhibition, stronger effect = higher value
# In short: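 Steps: expose repair-defective yeast to compound; measure growth; express inhibition against vehicle-treated controls.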
# [16] = NCI Yeast Anticancer Drug Screen. Data for the rad18 strain (AID 177); details: S. cerevisiae rad18 mutant growth inhibition, stronger effect = higher value
# In short: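 Measured value is growth inhibition of a yeast strain bearing a DNA repair alteration, referenced to vehicle-treated cells.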
# [17] = at 5.0 µM (retest, dose inferred, filed as 0.5)
# [18] = at 50.0 µM (retest, dose inferred, filed as 5.0)
smiles,measurement,setting,value
O=C(O)c1cccc(-c2c3ccc(=O)cc-3oc3cc(O)ccc23)c1,growth inhibition,[1]; at 1.2 µM,-4%
same,growth inhibition,[1]; at 3.7 µM,26%
same,growth inhibition,[1]; at 11.0 µM,23%
same,growth inhibition,[1]; at 33.0 µM,62%
same,growth inhibition,[1]; at 100.0 µM,85% (active)
same,growth inhibition,[2]; at 1.2 µM,-10%
same,growth inhibition,[2]; at 3.7 µM,-5%
same,growth inhibition,[2]; at 11.0 µM,18%
same,growth inhibition,[2]; at 33.0 µM,77% (active)
same,growth inhibition,[2]; at 100.0 µM,96% (active)
same,growth inhibition,[3]; at 1.2 µM,-10%
same,growth inhibition,[3]; at 3.7 µM,3%
same,growth inhibition,[3]; at 11.0 µM,1%
same,growth inhibition,[3]; at 33.0 µM,-2%
same,growth inhibition,[3]; at 100.0 µM,25%
same,growth inhibition,[4]; at 1.2 µM,21%
same,growth inhibition,[4]; at 3.7 µM,12%
same,growth inhibition,[4]; at 11.0 µM,43%
same,growth inhibition,[4]; at 33.0 µM,80% (active)
same,growth inhibition,[4]; at 100.0 µM,97% (active)
same,growth inhibition,[5]; at 1.2 µM,9%
same,growth inhibition,[5]; at 3.7 µM,13%
same,growth inhibition,[5]; [17],90% (active)
same,growth inhibition,[5]; at 11.0 µM,22%
same,growth inhibition,[5]; at 33.0 µM,65%
same,growth inhibition,[5]; [18],99% (active)
same,growth inhibition,[5]; at 50.0 µM,63.6%
same,growth inhibition,[5]; at 100.0 µM,90% (active)
same,growth inhibition,[6]; at 1.2 µM,14%
same,growth inhibition,[6]; at 3.7 µM,14%
same,growth inhibition,[6]; [17],94% (active)
same,growth inhibition,[6]; at 11.0 µM,36%
same,growth inhibition,[6]; at 33.0 µM,84% (active)
same,growth inhibition,[6]; [18],99% (active)
same,growth inhibition,[6]; at 50.0 µM,23.1%
same,growth inhibition,[6]; at 100.0 µM,96% (active)
same,growth inhibition,[7]; at 1.2 µM,-29%
same,growth inhibition,[7]; at 3.7 µM,-20%
same,growth inhibition,[7]; at 11.0 µM,2%
same,growth inhibition,[7]; at 33.0 µM,71% (active)
same,growth inhibition,[7]; at 100.0 µM,95% (active)
same,growth inhibition,[8]; [17],0%
same,growth inhibition,[8]; [18],39%
same,growth inhibition,[8]; at 50.0 µM,54.2%
same,growth inhibition,[9]; at 1.2 µM,11%
same,growth inhibition,[9]; at 3.7 µM,-13%
same,growth inhibition,[9]; at 11.0 µM,-4%
same,growth inhibition,[9]; at 33.0 µM,61%
same,growth inhibition,[9]; at 100.0 µM,96% (active)
same,growth inhibition,[10]; [17],33%
same,growth inhibition,[10]; [18],69%
same,growth inhibition,[10]; at 50.0 µM,51%
same,growth inhibition,[11]; at 1.2 µM,10%
same,growth inhibition,[11]; at 3.7 µM,29%
same,growth inhibition,[11]; [17],53%
same,growth inhibition,[11]; at 11.0 µM,49%
same,growth inhibition,[11]; at 33.0 µM,79% (active)
same,growth inhibition,[11]; [18],69%
same,growth inhibition,[11]; at 50.0 µM,62.9%
same,growth inhibition,[11]; at 100.0 µM,92% (active)
same,growth inhibition,[12]; at 1.2 µM,-33%
same,growth inhibition,[12]; at 3.7 µM,-31%
same,growth inhibition,[12]; at 11.0 µM,-1%
same,growth inhibition,[12]; at 33.0 µM,76% (active)
same,growth inhibition,[12]; at 100.0 µM,95% (active)
same,growth inhibition,[13]; at 1.2 µM,-23%
same,growth inhibition,[13]; at 3.7 µM,-6%
same,growth inhibition,[13]; at 11.0 µM,39%
same,growth inhibition,[13]; at 33.0 µM,78% (active)
same,growth inhibition,[13]; at 100.0 µM,93% (active)
same,growth inhibition,[14]; at 1.2 µM,16%
same,growth inhibition,[14]; at 3.7 µM,35%
same,growth inhibition,[14]; at 11.0 µM,44%
same,growth inhibition,[14]; at 33.0 µM,83% (active)
same,growth inhibition,[14]; at 100.0 µM,92% (active)
same,growth inhibition,[15]; [17],94% (active)
same,growth inhibition,[15]; [18],99% (active)
same,growth inhibition,[15]; at 50.0 µM,47.8%
same,growth inhibition,[16]; at 1.2 µM,-3%
same,growth inhibition,[16]; at 3.7 µM,6%
same,growth inhibition,[16]; at 11.0 µM,41%
same,growth inhibition,[16]; at 33.0 µM,71% (active)
same,growth inhibition,[16]; at 100.0 µM,89% (active)
